In the library only some 2.4% were active in any assay of this set; here they are far more common.
D2 antag – D2 dopamine receptor (human) antagonism; inhibition, % at 10 µM; HEK293 TREx D2 cells, calcium flux, dopamine EC80; 340,000 compounds, 2% hits; in the data active = inhibition above about 30%; inactive = below that, where a call was filed; also: 0% is about no effect
Target sequence (P14416 whole entry, looked up): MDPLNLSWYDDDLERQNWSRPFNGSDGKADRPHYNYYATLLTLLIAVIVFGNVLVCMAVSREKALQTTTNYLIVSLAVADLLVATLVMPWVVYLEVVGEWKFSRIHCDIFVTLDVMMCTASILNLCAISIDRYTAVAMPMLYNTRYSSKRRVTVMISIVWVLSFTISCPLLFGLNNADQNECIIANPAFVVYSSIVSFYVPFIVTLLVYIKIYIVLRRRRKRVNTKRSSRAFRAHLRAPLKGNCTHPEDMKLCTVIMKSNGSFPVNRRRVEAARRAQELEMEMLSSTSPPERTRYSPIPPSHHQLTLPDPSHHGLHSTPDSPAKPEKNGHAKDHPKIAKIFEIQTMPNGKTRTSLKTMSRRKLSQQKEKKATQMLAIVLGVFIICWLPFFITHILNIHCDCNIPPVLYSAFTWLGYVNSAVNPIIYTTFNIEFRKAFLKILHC
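Overnight-induced (tetracycline, 30 C) HEK293 T-REx cells carrying force-coupled D2 receive a no-wash calcium dye, then compound, then EC80 dopamine at 180 s; signals are read kinetically throughout.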
D2 ag-1 – agonists of human D2 dopamine receptor; activation, % at 2 µM; P14416; HEK293 T-REx D2 cells, calcium flux agonist mode; 340,000 compounds, 0.53% hits;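 active = activation over 3 SD above normal in the single-dose calcium agonist read, cut at about 30% in these data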; also: 0% is about no effect
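Tetracycline-induced HEK293 T-REx cells with force-coupled D2 receptor, plated overnight at 30 C, loaded with no-wash calcium dye. After a 10 s baseline, compound was pin-added and calcium flux read kinetically for 180 s; calcium rises flagged agonists.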
D2 ag-2 – activates the human D2 dopamine receptor | P14416 | DiscoveRx PathHunter D2 beta-arrestin, luminescence, 90 min; 100% = 57 uM dopamine signal | activation, % (no concentration beside the values) | 360,000 compounds, 0.084% hits | AID 624465; in the data active = activation above about 40%; inconclusive = between about 15% and that limit
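Agonist mode: compounds alone added to overnight-plated D2 PathHunter cells for 90 min at 37 C, with 57 uM final dopamine (EC100) defining full response. Beta-arrestin recruitment detected by chemiluminescent reagent, read after 1 h at ambient temperature.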
D2 PAM-1 – positive allosteric modulators of human D2 dopamine receptor | P14416 | DiscoveRx D2 beta-arrestin cells, luminescence, 90 min; 100% = 57 uM dopamine signal | potentiation, % (test concentration not listed) | 360,000 compounds, 0.23% hits | AID 624464; in the data active = potentiation above about 50%; inconclusive = mostly about 30% to 49%
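PathHunter D2 cells, attached overnight at 37 deg C, received compound in DMSO plus dopamine at EC20 (50 nM final) for 90 min at 37 deg C. Beta-arrestin recruitment was read as luminescence after 1 h with detection reagent at ambient temperature.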
D2 PAM-2 – positively modulates the human D2 dopamine receptor allosterically | 340,000 compounds, 0.34% hits | HEK293 T-REx D2, calcium flux, EC20 dopamine potentiation | P14416 | potentiation, % at 10 µM;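 active = potentiation over 3 SD above the plate norm, cut at about 30% in these data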; also: 0% is about no effect
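Tetracycline-induced Hek293 Trex D2 cells, force-coupled to calcium, loaded with no-wash calcium dye. Compound added with 180 s kinetic read for agonism, then EC20 dopamine and a further 180 s read for potentiation.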
Active calls of the source: *; ? = inconclusive; . = no result shown.

SMILES	D2 antag	D2 ag-1	D2 ag-2	D2 PAM-1	D2 PAM-2
CCC(Sc1nc2cc3c(cc2c(=O)n1CCCCCC(=O)NCc1ccc2c(c1)OCO2)OCO3)C(=O)NCCCOC (stereo unspecified)	.	0	.	.	-4
Cc1ccc(CN2CCN(C3CCN(C(=O)c4ccc(C)cc4)CC3)C(=O)C2=O)cc1	.	0	.	.	9
CCc1noc(C)c1C(=O)NNC(=O)c1cc(OC)c(OC)c(OC)c1	-10	0	1	-6	-1
FC(F)(F)c1nnc2ccc(NCc3ccccc3)nn12	80*	0	4	2	2
N#CC1=C(N)Nc2ncnn2C1c1ccccc1 (stereo unspecified)	1	0	.	.	3
Clc1ccc(N=c2ssnc2Cl)nc1	-5	1	-1	103*	-8
Cc1cnc(C(=O)OCC(=O)NCc2ccccc2)cn1	-2	0	0	-3	8
CC(C)c1ccc(N2C(=O)/C(=C/N(C)C)SC2=S)cc1	12	30*	-5	-23	-3
CN(C(=O)CCl)C1CCCc2ccccc21 (stereo unspecified)	-12	0	-4	-15	34*
CCc1nnc(NC(=O)CSc2nccn2Cc2ccc(Cl)cc2)s1	.	0	.	.	-4
CCn1nc(NC(=O)c2ccncc2)c2cc3cc(C)ccc3nc21	-3	0	-3	-14	34*
COc1ccc(CN2CCC(CO)(Cc3ccccc3C(F)(F)F)CC2)c(F)c1	43*	-1	-2	-18	-12
COc1ccc(CNC(=O)C2CCN(S(=O)(=O)c3cccc(C(F)(F)F)c3)CC2)cc1	6	0	4	11	-6
S=c1[nH]nc(C2CCCCC2)n1/N=C/c1ccc(Br)cc1	36*	2	13	-4	5
COc1cc(OC)cc(C(=O)NC2CCN(CCCOc3ccccc3)CC2)c1	47*	0	-5	-5	-11
CC(C)(C)c1ccc(-c2noc(CCC(=O)Nc3cccnc3)n2)cc1	36*	2	5	-1	-1
c1ccc(N2CCN(CC3CCCCC3)CC2)cc1	68*	71*	?	-3	-19
Cc1nc2c(C(=O)NCCC(C)C)cnn2c(C)c1Cc1c(F)cccc1Cl	.	1	.	.	-9
CCOC(=O)C1CCCN(Cc2nc(Cc3cccc(F)c3)no2)C1 (stereo unspecified)	-23	2	-2	-13	-4
COC(=O)c1ccc(OCC(O)CN2C(=O)c3ccccc3C2=O)cc1 (stereo unspecified)	-4	38*	1	-2	-17
CCc1ccc(NC(=O)CSc2c(C)cnc3c2c(=O)n(C)c(=O)n3C)cc1	.	-1	.	.	-15
CCOC(=O)C1=C(O)C(=O)N(c2ccccc2)C1c1cccc([N+](=O)[O-])c1 (stereo unspecified)	33*	0	0	-13	-3
O=C(COC(=O)c1ccccc1SCC(=O)N1CCCC1)Nc1ccccc1C(F)(F)F	31*	-1	-4	-22	1
CCOC(=O)/C(C(=Nc1ccccc1)Nc1ccccc1)=C(\C)O	-8	-1	-2	-12	7
COc1ccc(N2C(=O)CS(=O)(=O)C23C(=O)N(Cc2ccccc2F)c2ccccc23)cc1Cl (stereo unspecified)	.	1	.	.	4
SMILES	D2 antag	D2 ag-1	D2 ag-2	D2 PAM-1	D2 PAM-2
O=C1CCCN1Cc1ccccc1	30*	0	-6	-6	1
CCOC(=O)c1c(C)oc2c1cc(O)c1ccccc12	0	0	9	58*	3
CC1CCC(NC(=O)c2ccc3c(c2)N(Cc2ccccc2F)C(=O)c2ccccc2S3=O)CC1 (stereo unspecified)	.	1	.	.	11
CCCCOc1ccc(C(=O)NCCc2csc3nc(-c4ccccc4F)nn23)cc1	.	0	.	.	-2
CN(C)CC/C=C1\c2cc(F)ccc2CSc2ccccc21	37*	0	-4	-52	-25
CSc1nc2ccc(NC(=O)c3ccc(F)c(F)c3)cc2s1	-11	2	-2	-5	-5
Cc1ccc(C(=O)c2oc3ccccc3c2NC(=O)COc2ccccc2C)cc1	.	0	.	.	-8
Cc1nc(N2CCOCC2)c2c(C(=O)N(C)Cc3ccccc3)c(C)oc2n1	.	0	.	.	6
COc1ccc(NC(=O)c2ccc(Br)c(S(=O)(=O)N3CCOCC3)c2)cc1	-21	2	-2	2	33*

Bioassay records (PubChem)
